The source of these data is PubChem BioAssay AID588579 (National Center for Advancing Translational Sciences (NCATS), 2011).

The structures appear in SMILES notation. Values joined by “and” are separate entries in the source; they are usually repeats but may differ in a detail not shown here. Equal entries are not always repeated. In all, about 400,000 compounds went through this assay and about 2,200 (0.55%) were called active. Not shown: some 1% with an inconclusive outcome. The call rests on the fitted dose curve; in most records, active means well fitted inhibition curve with a large enough effect; inconclusive means small, poorly fitted or top-dose-only effect, or another doubt; inactive means no such curve, though single readings can be large or run the other way. This excerpt belongs to a sample that is enriched for actives.
On the % scale 0 is the no-effect control and ±100 the full control effect; potency means the concentration at half of the fitted maximal effect.

Chain of DNA polymerase kappa (Homo sapiens) (Q9UBT6 whole entry, looked up): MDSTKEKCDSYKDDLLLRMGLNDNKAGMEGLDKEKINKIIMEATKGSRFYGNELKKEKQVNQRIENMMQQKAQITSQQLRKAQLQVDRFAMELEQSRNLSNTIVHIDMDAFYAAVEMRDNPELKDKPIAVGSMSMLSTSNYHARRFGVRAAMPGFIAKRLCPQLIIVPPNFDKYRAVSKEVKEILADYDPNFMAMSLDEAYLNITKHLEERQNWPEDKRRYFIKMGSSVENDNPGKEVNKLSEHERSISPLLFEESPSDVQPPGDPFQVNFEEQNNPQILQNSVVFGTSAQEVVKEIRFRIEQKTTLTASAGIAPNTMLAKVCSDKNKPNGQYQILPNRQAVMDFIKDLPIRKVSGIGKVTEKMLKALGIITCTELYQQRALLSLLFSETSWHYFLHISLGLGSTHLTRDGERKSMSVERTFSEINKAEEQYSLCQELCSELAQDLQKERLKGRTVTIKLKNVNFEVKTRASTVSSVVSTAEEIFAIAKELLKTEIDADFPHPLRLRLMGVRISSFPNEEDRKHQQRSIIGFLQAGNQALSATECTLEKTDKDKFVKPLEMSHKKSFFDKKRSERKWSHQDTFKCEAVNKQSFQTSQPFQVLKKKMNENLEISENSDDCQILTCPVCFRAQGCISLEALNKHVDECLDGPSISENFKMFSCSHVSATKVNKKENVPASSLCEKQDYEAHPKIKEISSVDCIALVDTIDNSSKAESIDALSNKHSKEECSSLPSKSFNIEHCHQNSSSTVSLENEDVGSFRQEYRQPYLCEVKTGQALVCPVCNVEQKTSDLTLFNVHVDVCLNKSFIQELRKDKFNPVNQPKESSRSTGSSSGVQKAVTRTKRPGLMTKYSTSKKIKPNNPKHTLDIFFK

The target of this test is DNA polymerase kappa (Homo sapiens) (UniProt Q9UBT6). Description: qHTS for Inhibitors of Polymerase Kappa. To be noted: purified Pol kappa, fluorescent DNA synthesis assay, 10 min; series mostly up to 107 µM; activity, negative = inhibition: at the top concentration. The gist of the method:
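Kinetic fluorescence readout at 0 and 10 min followed reaction start with substrate at 50 nM final. Beforehand, enzyme (10 nM Pol kappa) stood 15 min with compound at room temperature; buffer-only wells were negative controls.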
For `C1=C(N2CCOCC2)/C(=C/c2nc3ccccc3[nH]2)CC1`, the Potency is 79.4 µM (active).
Take `Cc1noc(C)c1S(=O)(=O)Nc1ccc(C(=O)O)cc1`: the “activity, negative = inhibition” value was -5.57% (inactive).
Still for that read-out and setting: with `O=C(c1ccc(NS(=O)(=O)c2ccc3[nH]c(=O)[nH]c3c2)cc1)N1CCCCC1` the figure was -6.59% (inactive).
In the case of `O=C(CSC(=S)N1CCOCC1)c1cc(Br)cc(Br)c1O`, the Potency is 79.4 µM (active).
`COc1ccccc1CNc1ncncc1-c1cccc(NS(C)(=O)=O)c1`: the “activity, negative = inhibition” value is -0.267% [at 60.1 µM] (inactive).
With `CC(C)C(N)C(=O)OCCOCn1cnc2c(=O)[nH]c(N)nc21` (stereo not drawn), the “activity, negative = inhibition” value was -6.78% [at 60.1 µM] (inactive).
Take `OCCN1CCN(CC/C=C2\c3ccccc3Sc3ccc(C(F)(F)F)cc32)CC1`: the activity, negative = inhibition is -8.78% [at 12 µM] (inactive).
As for `CCN(C(=O)COC(=O)CCC(=O)c1cccs1)C1CCCCC1`, the “activity, negative = inhibition” value was -3.1% (inactive).
For `O=c1nc2s/c(=C\c3ccco3)c(=O)n2nc1Cc1ccccc1`, the Potency was 31.6 µM (active).
For the molecule `COc1ccc(-c2cc(C(=O)NCc3cc(OC)c(OC)c(OC)c3)[nH]n2)cc1`, the “activity, negative = inhibition” value is 3.81% (inactive).
As to `CC(C)C1N=C2c3ccccc3N=C(SCC(=O)c3ccc(O)c(O)c3)N2C1=O` (stereo not drawn), the Potency was 20 µM (active).
Consider `C=CCn1c(=S)[nH]c2scc(-c3ccco3)c2c1=O`, for which the Potency was 22.4 µM (active).
On to `CC(=O)OC1CCC2(O)CC1(C)CCC1C2CC1(C)C` (stereo not drawn), for which the “activity, negative = inhibition” value is -9.88% [at 60.1 µM] (inactive).
As to `CN(C(=O)COC(=O)c1cc(-c2ccco2)nc2ccccc12)C1CCS(=O)(=O)C1` (stereo not drawn), the Potency was 20 µM (active).
For `Nc1ncnc2c1c(I)cn2[C@@H]1C[C@H](N)[C@@H](O)[C@H]1O`, the “activity, negative = inhibition” value was -5.63% [at 60.1 µM] (inactive).
For the molecule `Cc1ccc(/C=C(\C#N)C(=O)Nc2cc(C)ccc2C)cc1`, the “activity, negative = inhibition” value is -9.83% (inactive).
As for `COc1cc(C(=O)N2CCOCC2)cc(OC)c1OC`, the activity, negative = inhibition is -0.831% [at 19.4 µM] (inactive) and 0.0712% [at 19.4 µM] (inactive).
Consider `CS(=O)(=O)c1ccc2c(c1)SC1=NC(=O)/C(=C/c3ccco3)C(=N)N12`, for which the Potency is 35.5 µM (active).
Regarding `FC(F)(F)c1ccccc1-c1cc(NCc2ccccc2)ncn1`, the “activity, negative = inhibition” value is -1.26% [at 60.1 µM] (inactive).
Still for that read-out and setting: with `COCCn1c(=O)c(CCc2ccccc2)nc2cnc(N3CCNCC3)nc21` the figure was 2.58% [at 60.1 µM] (inactive).
Regarding `Fc1ccc(Cl)cc1-c1nc(Nc2ccncc2)c2nccnc2n1`, the “activity, negative = inhibition” value is -6.45% [at 60.1 µM] (inactive).
The same measure, in the same setting: with `COc1ccccc1CCn1c(=O)c(-c2cn(C)c3ccccc23)nc2cncnc21` the figure was -1.72% [at 60.1 µM] (inactive).
For the molecule `CC1(C)OC2CO[C@]3(COS(N)(=O)=O)OC(C)(C)OC3C2O1` (stereo partly drawn), the “activity, negative = inhibition” value is 1.69% [at 60.1 µM] (inactive).
Regarding `COc1cc2nc(N3CCCN(C)CC3)nc(NC(C)C)c2cc1OC`, the “activity, negative = inhibition” value is 10.2% (inactive).
As for `CCOC(=O)C1C/C(=C\C(C)=O)c2cccc(C(F)(F)F)c2O1` (stereo not drawn), the “activity, negative = inhibition” value was -16% (inactive).
As for `CCc1c2c(nc3ccc(O)cc13)-c1cc3c(c(=O)n1C2)COC(=O)[C@]3(O)CC`, the activity, negative = inhibition is 8.42% [at 60.1 µM] (inactive).
Regarding `COc1ccc(Cl)cc1NC(=O)CCC(=O)c1ccc(C)cc1`, the “activity, negative = inhibition” value was -5.69% [at 60.1 µM] (inactive).
Same read-out and setting: with `Cc1ccc(Cl)cc1NC(=O)CCS(=O)(=O)c1ccc(Br)s1` the figure was -20.1% (inactive); with `COc1ccccc1CNc1ncnc2ccc(-c3ccc4c(c3)OCO4)cc12`, -7.16% [at 60.1 µM] (inactive); with `CC1(C)OC2CC3C4CCC5=CC(=O)CCC5(C)C4(F)C(O)CC3(C)[C@]2(C(=O)CCl)O1` (stereo partly drawn), 2.42% [at 60.1 µM] (inactive).
With `COc1ccccc1-n1c(=S)[nH]c2c(sc(=S)n2-c2ccc(C)cc2C)c1=O`, the “activity, negative = inhibition” value was -7.54% (inactive).
Turning to `Cc1noc(C)c1-c1nc(Nc2ccccc2)c2ccccc2n1`, the “activity, negative = inhibition” value was 0.194% [at 60.1 µM] (inactive).
The same measure, in the same setting: the figure for `CCCCCCCC/C=C\CCCCCCCC(=O)OC[C@H](CO)OC(C)=O` is 0.528% [at 19.4 µM] (inactive).
Regarding `Cc1cc2oc(=O)cc(-c3ccccc3)c2c(C)c1/C=C/c1ccc(F)cc1`, the activity, negative = inhibition was -17.6% [at 60.1 µM] (inactive).
`O=c1cc(-c2ccc(O)cc2)oc2c(-c3cc(-c4cc(=O)c5c(O)cc(O)cc5o4)ccc3O)c(O)ccc12`: the Potency was 26.7 µM (active).
For the molecule `CC(C)[C@@H]1NC(=O)[C@H](Cc2ccccc2)NC(=O)[C@@H](CC(=O)O)NC(=O)CNC(=O)[C@H](CCCNC(=N)N)NC1=O`, the “activity, negative = inhibition” value was 4% [at 19.4 µM] (inactive).
For `CCC(C)Cn1c(O)cc2nn(-c3nc4ccccc4s3)c(=O)c-2c1C` (stereo not drawn), the Potency was 25.1 µM (active).
With `COc1cccc(Cn2c(=O)c(CCc3ccccc3)nc3cnc(N(C)C)nc32)c1`, the “activity, negative = inhibition” value is -9.05% [at 60.1 µM] (inactive).
For `Cc1ccc(CNC(=O)CSC2=Nc3ccccc3C3=NC(C)C(=O)N23)cc1` (stereo not drawn), the “activity, negative = inhibition” value is -4.01% [at 60.1 µM] (inactive).
On the same count and under the same terms, with `CCOC(=O)CSC1=Nc2ccccc2C2=NC(CCC(=O)NCc3ccc(F)cc3)C(=O)N12` (stereo not drawn) the figure was -3.99% [at 60.1 µM] (inactive).
For the molecule `Cc1ccc(Cc2cnc(N)s2)o1`, the Potency is 15.8 µM (active).
As for `COC(=O)c1ccccc1NS(=O)(=O)c1ccc2c(c1)CCCN2C(C)=O`, the “activity, negative = inhibition” value is 3.72% (inactive).
Same read-out and setting: with `Cc1cc(N(C)C)nc(Cl)n1` the figure was -8.53% [at 12 µM] (inactive).
On to `O=c1ccc2c(-c3ccccc3S(=O)(=O)O)c3ccc(O)c(O)c3oc-2c1O`, for which the Potency was 0.708 µM (active).
Turning to `COc1cc(NC(=O)c2cc3ccc4cccnc4c3[nH]2)cc(OC)c1OC`, the “activity, negative = inhibition” value is -25% (inactive).
Still for that read-out and setting: the figure for `Nc1nc2nc(Cl)[nH]c2c(=O)[nH]1` is -2.03% [at 60.1 µM] (inactive).
With `CC(C)C1=CC2=CC[C@@H]3[C@](C)(CO)CCC[C@]3(C)C2CC1` (stereo partly drawn), the “activity, negative = inhibition” value was -20.7% [at 60.1 µM] (inactive).
For `COc1ccc(-c2c(C)c3ccc(O)c(CN4CCN(C)CC4)c3oc2=O)cc1OC`, the activity, negative = inhibition is -6.99% [at 60.1 µM] (inactive).
With `CC(C)NC(=O)/C(C#N)=C\c1ccc(N(C)C)c(Br)c1`, the “activity, negative = inhibition” value was -14.2% (inactive).
Same read-out and setting: with `Nc1ccc(/C=C/c2ccnc3ccccc23)c([N+](=O)[O-])c1` the figure was -5.61% (inactive).
Same read-out and setting: the figure for `CCN(CC)/[N+]([O-])=N/OCOC(=O)Cc1c(C)n(C(=O)c2ccc(Cl)cc2)c2ccc(OC)cc12` is -20.9% (inactive); for `N#Cc1cccc(-c2nc3cnc(N4CCNCC4)nc3n(C3CC3)c2=O)c1` it is -9.7% [at 60.1 µM] (inactive).
On to `Clc1ccccc1CSc1nnc(-c2ccco2)c(-c2ccco2)n1`, for which the Potency is 35.5 µM (active).
For `COc1cc(OC)c(/C=C/c2ccnc3ccccc23)c(OC)c1`, the “activity, negative = inhibition” value is -1.63% (inactive).
The same measure, in the same setting: the figure for `CN(C(=O)CSc1nnc(NC(=O)Nc2ccccc2)s1)c1ccccc1` is -11.2% [at 60.1 µM] (inactive).
As to `C=COC(=O)N1CCN(/[N+]([O-])=N/Oc2ccc([N+](=O)[O-])cc2[N+](=O)[O-])CC1`, the “activity, negative = inhibition” value is 5.1% (inactive).
Turning to `CC(C)(C)c1ccc(C(=O)C[n+]2cccc3cc(Cl)ccc32)cc1`, the “activity, negative = inhibition” value is 17.1% (inactive).
For the molecule `COc1ccc(CC(N)C(=O)NC2C(O)[C@H](n3cnc4c(N(C)C)ncnc43)O[C@@H]2CO)cc1` (stereo partly drawn), the activity, negative = inhibition is 3.17% [at 19.4 µM] (inactive).
In the case of `O=C1COc2ccc(-c3csc(-c4ccc(Cl)cc4)n3)cc2N1`, the “activity, negative = inhibition” value was -13.5% (inactive).
As to `O=c1c(-c2ccc(F)cc2)nc2cnc(N3CCOCC3)nc2n1-c1ccccc1`, the “activity, negative = inhibition” value is -3.78% [at 60.1 µM] (inactive).
On the same count and under the same terms, with `CN(C)c1ccc(/C=C/c2c3ccccc3nc3ccccc23)cc1` the figure was -0.103% (inactive); with `CC(C)(C(=O)NO)c1ccccc1`, 11.2% (inactive).
Consider `C[C@H]1CCC[C@@]2(C)CCCC[C@]12O`, for which the “activity, negative = inhibition” value was 9.76% [at 60.1 µM] (inactive).
